# Test results as given in PubChem BioAssay (NCI).
# The panel holds about 83,000 compounds, 20% with a hit somewhere; the sample as a whole holds those more often.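 Cell lines were cultured in 96-well plates, exposed to a single compound concentration, and assessed for percent growth 48 hours later.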 Values without a mark were called inactive. The source made the active and inactive calls. Rule for the calls: active = growth percent below 10; inactive = the rest.
# Experiments:
# Experiment in all cases: NCI-60 one-dose screen, 48 h (100 = growth as untreated, 0 = no growth, -100 = all killed)
# Conditions in all cases: 10 µM unless noted
# BT-549 breast = tested on: BT-549 breast
# MDA-MB-435 melanoma = tested on: MDA-MB-435 melanoma
# SW-620 colon = tested on: SW-620 colon
# MCF7 breast = tested on: MCF7 breast
# HCT-116 colon = tested on: HCT-116 colon
# HCC-2998 colon = tested on: HCC-2998 colon
# KM12 colon = tested on: KM12 colon
SMILES,growth (BT-549 breast),growth (MDA-MB-435 melanoma),growth (SW-620 colon),growth (MCF7 breast),growth (HCT-116 colon),growth (HCC-2998 colon),growth (KM12 colon)
Cc1cc(NC(=O)CNc2nc(Oc3ccc(F)cc3)nc(-c3ccc(F)cc3)n2)ccc1Cl,100%,105%,101%,94.8%,82.1%,102%,103%
O=C1CC23OC(C(O)c4ccccc4N12)C1C(c2ccccc2)=NOC13 (stereo unspecified),24.6%,-28% (active),29.2%,26.4%,21.3%,85.2%,28.9%
COc1ccc(NC(=O)c2ccc(Nc3ncnc4[nH]c(C)c(C)c34)cc2)cc1,99.1%,108%,102%,100%,106%,104%,103%
CC(=O)Nc1c(C(=O)Nc2ccccc2)sc2nc3c(cc12)C(OC(C)=O)CCC3 (stereo unspecified),83.6%,35.3%,97.4%,97.6%,104%,68.7%,80.2%
NC(N)=NC(N)=Nc1cc2ccccc2c2ccccc12,36.1%,68.9%,22.9%,2.2% (active),-44.5% (active),26.2%,47%
CNc1cccc2c1C(=O)c1cccc(N)c1C2=O,30.8%,36.1%,63.1%,25%,31.5%,93.9%,35.8%
CC1CCCN(CCCCCOc2ccc3oc4ccc(Cl)cc4c(=O)c3c2)C1 (stereo unspecified),80.3%,25.1%,56.6%,60.8%,32.2%,78.3%,59.4%
COc1ccc2nc3nc4ccc[nH]c4cc3c2c1,84.1%,101%,95.7%,5.69% (active),104%,101%,52.1%
CCCCCCN1C(=O)CN=C1Nc1ccc2cc3ccc(NC4=NCC(=O)N4CCCCCC)cc3nc2c1,78.1%,55.3%,-51.6% (active),0.96% (active),20.1%,47.2%,31.1%
COC(=O)c1oc2c(C(=O)/C=C/c3ccc(OC)cc3)c(OCCCN3CCCCC3)ccc2c1C,22.9%,6.56% (active),-17.9% (active),6.82% (active),1.36% (active),-45% (active),-11.5% (active)
CN1CC=C(c2cc(NC(=O)Nc3ccc(Oc4ccnc(NC(=O)C5CC5)c4)c(F)c3)cc(C(F)(F)F)c2)CC1,-11.2% (active),-12.4% (active),-0.0556% (active),-17.1% (active),-10.7% (active),11.8%,-11.2% (active)
Nc1c(C(=O)Nc2cccc3ccccc23)sc2nc3c(cc12)COCC3,51.3%,-1.93% (active),24.9%,18.7%,26.3%,85.5%,40.7%
c1ccc2c3c([nH]c2c1)C(c1ccc(C2NCCc4c2[nH]c2ccccc42)cc1)NCC3 (stereo unspecified),86.9%,-91.6% (active),-80% (active),-81.2% (active),-91.7% (active),-64.8% (active),-62% (active)
CN1C(=O)c2cc(Cl)nc3c(NC(=O)c4cccc(Cl)c4)c(Cl)c(NC(=O)c4cccc(Cl)c4)c1c23,-8.59% (active),3.49% (active),-58.3% (active),18.1%,-56.2% (active),9.23% (active),64.3%
CC1=C/C(=N\N=C2/C=C(C)CC(C)(C)C2)CC(C)(C)C1,112%,108%,106%,102%,98.1%,94.5%,107%
c1ccc(Sc2ncccn2)nc1,137%,104%,95.3%,93.2%,99.3%,101%,106%
c1cc(CNC23CC4CC(CC(C4)C2)C3)cc(C[N+](Cc2cccc(CNC34CC5CC(CC(C5)C3)C4)c2)(Cc2cccc(CNC34CC5CC(CC(C5)C3)C4)c2)Cc2cccc(CNC34CC5CC(CC(C5)C3)C4)c2)c1 (stereo unspecified),24.5% [42 µM],11.3% [42 µM],20.6% [42 µM],2.14% [42 µM] (active),-3.55% [42 µM] (active),34.3% [42 µM],25.8% [42 µM]

SMILES,growth (BT-549 breast),growth (MDA-MB-435 melanoma),growth (SW-620 colon),growth (MCF7 breast),growth (HCT-116 colon),growth (HCC-2998 colon),growth (KM12 colon)
CSc1nc(-c2ccco2)c2c(N)[nH]nc2n1,102%,115%,111%,94.2%,84.1%,111%,44.1%
CCOc1ccc(C2N(c3cc(OC)c(OC)c(OC)c3)C(=O)C2(F)F)cc1 (stereo unspecified),44.2%,16.8%,25.5%,17.2%,8.92% (active),81.7%,28%
C=C(C)[C@@H]1CC[C@]2(C(=O)NCCCO)CC[C@]3(C)[C@H](CC[C@@H]4[C@@]5(C)CCCNC(C)(C)[C@@H]5CC[C@]43C)[C@@H]12,78.5%,69.9%,74.9%,41.5%,53.7%,74.3%,84.5%
Cc1ccc(SC2c3ccc(C)cc3Oc3nc(N)c(C#N)c(N)c32)cc1 (stereo unspecified),78.9%,91.6%,64.6%,5.14% (active),81.7%,103%,96.8%
CCCCCCCc1n(Cc2ccc3ccccc3c2)c2ccccc2[n+]1Cc1ccc2ccccc2c1,-86.6% (active),-92.3% (active),-80% (active),-64.7% (active),-84.6% (active),-61.2% (active),-74.9% (active)
N#Cc1c(-c2ccc(F)cc2)nc(N=Nc2c(O)[nH]c3ccccc23)nc1N1CCOCC1,91.4%,67.7%,66.7%,64.4%,47.2%,96.2%,75.1%
COC(=O)/C=C1\SC(=Nc2cccc(Cl)c2)N(CCc2c[nH]c3ccccc23)C1=O,44.8%,42.7%,40.5%,20.1%,38.2%,52.9%,24.3%
CN1CCN(CC#CCOC(=O)CNC(=O)[C@]23CCC(C)(C)C[C@H]2C2=CC[C@@H]4[C@@]5(C)CC[C@H](O)C(C)(C)[C@@H]5CC[C@@]4(C)[C@]2(C)CC3)CC1,88.9%,101%,86.8%,72%,76.2%,106%,94.5%
C#Cc1cccc(Nc2ncnc3ccc(NC(=O)c4ccccc4)cc23)c1,74.6%,84%,100%,72.1%,76%,97.7%,90%
Nc1c(C(=O)Nc2ccccn2)sc2nc3c(cc12)CCCCCC3,31%,-57.5% (active),19%,15.6%,7.24% (active),48.9%,14.4%
C=C(C)[C@@H]1CC[C@]2(C(N)=O)CC[C@]3(C)[C@H](CC[C@@H]4[C@@]5(C)CCCNC(C)(C)[C@@H]5CC[C@]43C)[C@@H]12,85.2%,78.7%,75.5%,45.3%,55.8%,98.2%,79.8%
CN1CCN(C(=O)[C@@]2(C)CC[C@]3(C)CC[C@]4(C)C(=CC[C@@H]5[C@@]6(C)CC[C@H](OC(=O)c7cccnc7)C(C)(C)[C@@H]6CC[C@]54C)[C@@H]3C2)CC1,73.8%,45.4%,-35.5% (active),19.1%,51.7%,97.3%,53.2%
CCOC(=O)C1=C(C)n2nc(CC#N)c(C#N)c2NC1c1ccc(CC)cc1 (stereo unspecified),85.4%,98.5%,97.6%,88.7%,95.4%,97.6%,97%
Cc1ccc(C(=O)/C(=C/c2ccc([N+](=O)[O-])cc2)S(=O)Cc2ccccc2)cc1 (stereo unspecified),45.8%,19.7%,2.41% (active),1.83% (active),-59.2% (active),74.8%,23.1%
COC(=O)CCc1n(Cc2ccc3ccccc3c2)c2ccccc2[n+]1Cc1ccc2ccccc2c1,-7.25% (active),-13.5% (active),12.1%,1.95% (active),0.405% (active),-2.47% (active),-58.7% (active)
O=C(Nc1ccc(S(=O)(=O)NC2CCCCCC2)cc1)C(c1ccccc1)S(=O)(=O)c1ccc(F)cc1 (stereo unspecified),-3.97% (active),-17% (active),24.6%,0.0605% (active),5.61% (active),15.4%,5.09% (active)
